Measurements from PubChem BioAssay (NCI).
About 79,000 compounds went through this panel and 15% of them were active in at least one assay; those are over-represented in the sample as a whole. Values without a mark were called inactive. Calls of active or inactive are those of the source. Rule as the data show it: active = growth inhibition above about 70%; inactive = the rest.

Assay: NCI Yeast Anticancer Drug Screen. Data for the bub3 strain (AID 167)
Details: S. cerevisiae bub3 mutant strain, at 50.0 µM, hits give high values
Outline: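 Screening used yeast with an engineered genetic alteration affecting cell cycle control. Compound-exposed cultures were compared with vehicle cultures, and reduced growth was taken as inhibition.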

Row | Compound | growth inhibition
1 | O=C1OC(c2ccccc2)(C2(c3ccccc3)C=C(c3ccccc3)C(=O)O2)C=C1c1ccccc1 (stereo not given) | 5.3%
2 | CCN(CC)CCCNc1ccc([N+](=O)[O-])c2nc3ccccc3c(N)c12 | -17.1%
3 | Nc1cc(=O)[nH]c(N)n1 | -5%
4 | CC1(C)OC(=O)C(=CN(C2CCCCC2)C2CCCCC2)C(=O)O1 | -33.6%
5 | CCCCCCCCCCCC(=O)OC(C)CO (stereo not given) | -1.45%
6 | N#C/C(=C\c1c[nH]c2ccccc12)C(=O)c1ccc(O)c(O)c1 | 2.95%
7 | CCOC(=O)CCCCCOC1CCCCO1 (stereo not given) | -7.35%
8 | COc1c2ccoc2cc2oc(=O)ccc12 | 22.4%
9 | OC(c1ccccc1)(c1ccccc1)C1CC1 | -19.2%
10 | COC(=O)C1(C(=O)OC)C2CCCCC21 (stereo not given) | -13.9%
11 | CC(C)=C1C2CCC1[C@H](COS(C)(=O)=O)[C@@H]2COS(C)(=O)=O | 11.1%
12 | Cc1[nH]nc(C(=O)O)c1N | -13.4%
13 | CNC(=O)C(c1ccccc1)C(O)c1ccccc1 (stereo not given) | -0.15%
14 | CN1CCN(c2ccncc2S(=O)(=O)N2CCN(C)CC2)CC1 | -11.4%
15 | CN(CC(=O)c1ccc(I)cc1)Cc1ccccc1 | 12.8%
16 | CCCCOC(=O)/C=C\C(=O)NC(=O)NC(C)(C)C | 5.05%
17 | CC(C)(C)c1cc(C(C)(C)C)c(P(C(O[Si](C)(C)C)=C(c2ccccc2)c2ccccc2)C(O[Si](C)(C)C)=C(c2ccccc2)c2ccccc2)c(C(C)(C)C)c1 | -5%
18 | Cc1ccc(CSCc2c(CSCc3ccc(C)cc3)c(CSCc3ccc(C)cc3)c(CSCc3ccc(C)cc3)c(CSCc3ccc(C)cc3)c2CSCc2ccc(C)cc2)cc1 | 1.75%
19 | Nc1c2ccccc2nc2c(C(=O)Nc3ccc(S(N)(=O)=O)cc3)cccc12 | -2.45%
20 | CC(C)/C=C(\C#N)C(=O)O | -2.65%

Row | Compound | growth inhibition
21 | c1ccc2cc3ccccc3cc2c1 | -0.85%
22 | CCOc1cc2c(cc1Cc1ccc3c(c1)OCO3)OCO2 | 4.35%
23 | O=C(Oc1ccc(OC(=O)c2ccc([N+](=O)[O-])cc2)cc1)c1ccccc1 | -3.05%
24 | CSC1(C)C(=O)Nc2cc([N+](=O)[O-])ccc21 (stereo not given) | -32.5%
25 | Cc1cccc(SC(=O)Nc2cc([N+](=O)[O-])ccc2Cl)c1 | 17.6%
26 | CCCCCCCCCCCCCCCCOc1ccc(Sc2ccc([N+](=O)[O-])cc2)cc1 | 13.6%
27 | Cc1cccc(N=Nc2ccc(O)c(CN(C)C)c2)c1 | 29.1%
28 | CCOC(=O)c1c(N)sc2c1C(C(=O)OCC)CCCC2 (stereo not given) | 37.5%
29 | CC1C[P+](c2ccccc2)(c2ccccc2)Cc2ccccc21 (stereo not given) | -1.85%
30 | COc1ccc(C(C)=O)cc1CCCO | 13%
31 | CC(C)C(=O)c1ccccc1Cl | 2.7%
32 | CC1(C)C(=O)NC(=O)N1CO | 14.9%
33 | C/C(CC(C)C)=N\NC(=O)Nc1ccccc1Cl | 26.7%
34 | COC(=O)C12OCC34C(CC5C(C)CC(=O)C(O)C5(C)C3C(O)C1O)OC(=O)C(OC(C)=O)C24 (stereo not given) | 24.2%
35 | C1CCC2(CC1)SCCS2 | -9.4%
36 | CC(C(c1ccccc1)C(Br)C(=O)c1ccccc1)[N+](=O)[O-] (stereo not given) | 96.5% (active)
37 | CSc1nc2ncnc(N(C)C)c2[nH]1 | -7.4%
38 | O=C(O)CCc1cccc2c(=O)cc(-c3ccccc3)oc12 | 8.35%
39 | NC(=S)NNC(N)=S | -3.2%
40 | S=C(Nc1ccccc1)Nc1ccccn1 | -4.35%
